# Sampled rows, rich in hits. Any-hit rate of the full collection: about 8.8%.
# KB-V1 MDR tox: KB-V1 MDR subline cytotoxicity | Potency, µM (series often up to 46.1 µM), actives largely listed as cytotoxic | KB-V1 MDR cells viability, CellTiter-Glo, 72 h | 400,000 compounds, 3.4% hits; further: nearly all actives have a fitted effect of over 60% in size
#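 Cytotoxicity via CellTiter-Glo luminescence after 72 h compound exposure at 37 degrees C. Cells: drug-selected KB-V1 line, DMEM phenol-red free plus 10% FBS. Compounds tested at multiple concentrations; normalized data fitted to concentration-effect curves.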
# IL1B secr inh: blocks inflammasome-driven IL-1 beta release; 360,000 compounds, 4.7% hits; activity change, % at 57.5 µM; THP-1 LPS/ATP IL-1B secretion, AlphaLISA, 16 h; stronger effect = lower value; in the data active means activity change below about -50%; inconclusive means mostly about -30% to -49%
#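 THP-1 cells pretreated 1 hr with compounds (up to 57.5 uM final), then stimulated with LPS (250 ng/mL final) plus ATP (1.25 mM final); secreted IL-1B measured by AlphaLISA after 16 hr, decreased signal indicating inhibition.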
# KB-3-1 cytotox: KB-3-1 parental cell cytotoxicity; 400,000 compounds, 1.4% hits; KB-3-1 viability, CellTiter-Glo ATP luminescence, 72 h; Potency, µM (doses to about 46.1 µM), actives largely listed as cytotoxic; further: nearly all actives have a fitted effect of over 60% in size
#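 KB-3-1 parental drug-naive adenocarcinoma cells in DMEM/10% FBS, incubated 72 h at 37 C with pin-transferred compounds across a concentration series. Viability by CellTiter-Glo luminescence; concentration-response curves fitted after normalization.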
# HT1080-NT tox: kills 2HG-producing HT-1080-NT fibrosarcoma cells | AID 686970 | 360,000 compounds, 1.6% hits | Potency, µM (series often up to 46.1 µM), actives largely listed as cytotoxic | HT-1080-NT fibrosarcoma viability, CellTiter-Glo ATP luminescence, 48 h;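 further: NT is the 2HG producing partner of a matched IDH1 knockdown line; nearly all actives have a fitted effect of over 55% in size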
#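 Toxicity toward the 2HG-producing NT line was scored as %Activity, normalised to DMSO and no-cell wells, from CellTiter-Glo luminescence after 48 hours' treatment.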
# HT1080 IDH1KD tx: HT-1080 IDH1 knockdown cell toxicity (counter line). Potency, µM (doses to about 46.1 µM), actives largely listed as cytotoxic. 360,000 compounds, 2% hits. AID 686971. HT-1080 IDH1 knockdown viability, ATP luminescence, 48 h
#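 Cytotoxicity counter-line: IDH1KD HT-1080, 48 h, CellTiter-Glo. Curves classed by r2, magnitude and activity.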
# Numbers stand for hits; - = inactive; ? = inconclusive; . = no result shown. Unless noted, the call rests on the fitted dose curve; in most records, active means well fitted curve in the direction sought with a large enough effect; inconclusive means small, poorly fitted or top-dose-only effect, or another doubt; inactive means no such curve, though single readings can be large; an effect the other way counts as inactive or inconclusive.
SMILES,KB-V1 MDR tox,IL1B secr inh,KB-3-1 cytotox,HT1080-NT tox,HT1080 IDH1KD tx
Cc1cc2[nH]c3ccccc3c2c(C)n1,16µM,-94,?,-,?
CC(=O)Nc1nonc1-c1nnc(SCC(=O)Nc2ccc(C)cc2)n1-c1ccccc1,-,.,-,.,.
COC(=O)C1=C(C)NC2=C(C(=O)CCC2)C1c1cn(Cc2ccc(Br)cc2)nc1-c1ccccc1 (stereo not drawn),-,-61.6,-,-,?
COc1ccc(CCn2c(-c3ccco3)nc3ccccc3c2=O)cc1OC,?,-54.0,-,-,?
O=C(CSc1ccccc1F)NC(=O)NC1CCCC1,-,-,-,-,-
O=[N+]([O-])c1ccc(O)c(-c2cc(C(F)(F)F)nc(-c3ccccc3)n2)c1,?,-62,1.5µM,2.3µM,-
Cc1ccc(C)c(OCc2cc(C(=O)NC(c3ccccn3)C(F)(F)F)no2)c1 (stereo not drawn),.,?,.,-,-
COc1cc(OC)c(-c2cc(C(=O)NCc3ccc(F)cc3)c3c(-c4ccccc4)[nH]nc3n2)cc1OC,-,.,-,.,.
COc1cc(C2CC(=O)N(Cc3ccc(F)cc3)c3ccccc3S2)cc(OC)c1OC (stereo not drawn),11.6µM,.,?,.,.
CN(C)c1c([N+](=O)[O-])ncn1C,-,-,-,-,-
CCC(C)Sc1ccc([C@H]2N[C@@](C)(C(=O)OC)[C@H]3C(=O)N(C)C(=O)[C@@H]23)cc1 (stereo partly drawn),-,-,-,-,-
COc1ccc(C(=O)c2ccc(Br)cc2)c(OC)c1OC,-,-,-,-,-
Cc1ccc(NC(=O)COc2ccccc2C=O)cc1Cl,-,-,-,-,-
CCOC(=O)c1[nH]c(C)c(C(=O)N(C)C)c1C,-,-,-,-,-
Cc1ccc(NC(=O)Cn2c([N+](=O)[O-])cnc2C)cc1Cl,-,-,-,-,-
CN1CCN(C(=O)C2=C[C@@H](c3ccc(C(F)(F)F)cc3)C[C@@H](OCc3ccc(CO)cc3)O2)CC1,?,-,-,-,-
COCCn1c(SCc2cnc(-c3ccccc3)s2)nnc1-c1ccncc1,-,-,-,-,-
CC1CCN(C(=O)c2ncn3c2c(=O)[nH]c2ccc(Br)cc23)CC1,-,-,-,-,-
CNC(=O)C1CCC(Cn2c(=O)c3sccc3n(CC(=O)N3CCCC(C)C3)c2=O)CC1 (stereo not drawn),-,.,-,.,.
CCNC(=S)NNC(=O)c1cc(-c2ccccc2C)nc2ccccc12,16.4µM,-,-,?,?
COc1ccc(C2=Nn3c(nnc3-c3ccccc3F)SC2)cc1OC1CCOC1 (stereo not drawn),20.6µM,.,2.06µM,.,.
Cc1nc(SCC(=O)N2c3ccccc3NC(=O)CC2C)c2c(C)c(C)sc2n1 (stereo not drawn),-,-,-,-,-
O=C(c1cccc(C(F)(F)F)c1)C1CCCN(Cc2cccc(OCCO)c2)C1 (stereo not drawn),?,-62,?,-,-
O=C(/C=C/c1ccco1)NC(=S)Nc1ccc(N2CCOCC2)c(Cl)c1,?,-,4.11µM,?,?
Cc1nn(-c2ccccc2)c(Cl)c1/C=N/NC(=O)CNC(=O)c1ccccc1Cl,-,-,-,-,-
SMILES,KB-V1 MDR tox,IL1B secr inh,KB-3-1 cytotox,HT1080-NT tox,HT1080 IDH1KD tx
Cc1cc(C(=O)N/N=C/c2ccc([N+](=O)[O-])cc2)c2ccccc2n1,-,-,5.8µM,18µM,4.6µM
Cn1c(=O)oc2cc(S(=O)(=O)N3CCCC(C(=O)Nc4ccccn4)C3)ccc21 (stereo not drawn),-,-,-,-,-
O=[N+]([O-])c1cc(-n2cccc2)ccc1N1CCOCC1,6.51µM,-,?,-,-
Cc1ccc(S(=O)(=O)c2nc(S(C)(=O)=O)sc2N2CCN(C)CC2)cc1,-,?,-,-,-
CCOC(=O)C1=C(COc2ccc(C)cc2)NC(=O)NC1c1cc(C)ccc1C (stereo not drawn),?,-,-,-,-
O=C(COC(=O)c1ccc(F)c([N+](=O)[O-])c1)NC(=O)NCc1ccccc1,?,-99,-,-,-
Cn1c(CNc2ccc(Br)cc2)nc2ccccc21,14.6µM,?,?,-,-
Cc1nn(-c2ccccc2)cc1/C=N/NC(N)=S,16µM,-,?,-,-
O=C(Nc1ccc(-n2nncc2-c2ccco2)cc1)c1cccc(F)c1,16µM,?,-,?,?
COc1cc(C(=O)Oc2c(CN3CCOCC3)cc(Cl)c3cccnc23)cc(OC)c1OC,?,-,?,?,?
CC(=O)C(Cc1ccccc1)NC(=O)CCl (stereo not drawn),-,-,?,-,-
COc1cccc(Oc2ccc(C(F)(F)F)cc2NC(=O)c2cccc(F)c2)c1,20.6µM,-,?,-,-
COc1ccccc1Nc1nc(N)nc(-c2cc3ccccc3o2)n1,?,-,-,-,-
COc1ccc2nc(-c3ccccc3)cc(OC)c2c1,?,-79.8,-,-,-
Cc1ccc(-n2ncc3c(SCc4ccccn4)ncnc32)c(C)c1,8.2µM,-69,?,?,?
CC(C)n1c(=O)c2c(O)cc(=O)oc2c2ccccc21,6.5µM,-,-,-,-
CCN1CCN(c2ccc(S(=O)(=O)N3CCCCC3)cc2NC(=O)/C=C/c2ccc([N+](=O)[O-])cc2)CC1,?,-98.5,-,?,16.4µM
CC(C)(C)NC(=O)C[C@H]1C[C@H](C(=O)N2CCOCC2)[C@@]2(CCC3CCCC3)c3[nH]c4ccc(Cl)cc4c3CCN2C1=O,-,-60.3,-,?,?
Cc1ccc(CCNc2ncnc3onc(C)c23)cc1,-,.,2.9µM,.,.
O=c1[nH]c(=S)[nH]c2nccnc12,-,-,-,-,-
O=C(c1ccc2ccccc2c1)N1CCN(c2ccc(C(F)(F)F)cn2)CC1,-,-,-,-,-
CC1=C([N+](=O)[O-])C(c2cccc(Br)c2)C2=C(N1)c1ccccc1C2=O (stereo not drawn),?,-63,1.6µM,1.3µM,1.3µM
CC1CN(S(=O)(=O)c2cccc(C(=O)N(Cc3nnc(-c4ccccc4Cl)o3)C3CC3)c2)CC(C)O1 (stereo not drawn),-,-,-,-,-
Clc1ccc(Cn2c3c(c4ccccc42)CCc2cc4ccccc4nc2-3)cc1,-,.,-,.,.
N#CC1CCCc2c1[nH]c1ccc([N+](=O)[O-])cc21 (stereo not drawn),-,?,?,-,?
SMILES,KB-V1 MDR tox,IL1B secr inh,KB-3-1 cytotox,HT1080-NT tox,HT1080 IDH1KD tx
CCOc1ccccc1-c1nc2c(s1)CCc1onc(-c3ccc(OC)cc3)c1-2,-,-,-,?,-
Cc1ccccc1-c1cc2nc(NCc3ccccc3F)n(C)c(=O)c2s1,-,?,-,?,?
COc1cnn(-c2ccc(F)cc2)c(=O)c1Br,-,-,-,-,-
CCCn1c(N2CCC(Cc3ccccc3)CC2)nc2c1c(=O)[nH]c(=O)n2C,?,-,?,?,?
NCCCC[C@H]1CNC(=S)N1CCc1cc(C(F)(F)F)cc(C(F)(F)F)c1,-,-51,-,-,-
CC1(C)CC(=O)C=C(c2ccc(-c3ccc4[nH]ccc4c3)cc2)C1=O,?,-,8.2µM,?,?
Cc1nn(Cc2ccccc2)c(Cl)c1C(=O)OCc1nnc(-c2ccccc2)o1,7.3µM,-,-,-,-
